In PubChem BioAssay AID1159580 (chemical genetic matrix, 2015):
Screen size: about 5,500 compounds; about 2,000 (36%) were called active. Another 18% or so got no clear call; they are omitted. Rule as the data show it: active = normalized growth mostly below about 0.91 (no sharp cut-off); inconclusive = no clear call, values can overlap the other calls; inactive = mostly above about 0.92. The list shows a part of the results.

Test: chemical genetic growth profiling, strain panel (AID 1159580);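 also: tested at 20 µM; growth read once vehicle control cultures reached saturation at 30 °C; 1 = growth at the plate median or of vehicle wells; lower values mean less growth of the strain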
Settings: S. cerevisiae deletion strains, growth OD

Measured: normalized growth

COc1ccc(OC)c(C(=O)c2cc(OC)c(OC)c(OC)c2)c1
active: locus YLR039C, strain RIC1, active compounds read low 0.753 | locus YLR262C, strain YPT6, active compounds read low 0.69
inactive: locus YAL013W, strain DEP1, active compounds read low 0.999 | locus YBR229C, strain ROT2, active compounds read low 1.02 | locus YDL101C, strain DUN1, active compounds read low 1 | locus YDR150W, strain NUM1, active compounds read low 1.01 | locus YEL061C, strain CIN8, active compounds read low 1.05 | locus YGR078C, strain PAC10, active compounds read low 1 | locus YHR030C, strain SLT2, active compounds read low 0.93 | locus YHR087W, strain rtc3, active compounds read low 1.06 | locus YJL187C, strain SWE1, active compounds read low 1.01 | locus YJR043C, strain POL32, active compounds read low 1.02 | locus YJR075W, strain HOC1, active compounds read low 1.03 | locus YKL190W, strain CNB1, active compounds read low 1.03 | locus YLR058C, strain SHM2 (second series), active compounds read low 1.01 | locus YLR085C, strain ARP6, active compounds read low 0.999 | locus YML094W, strain GIM5, active compounds read low 0.982 | locus YMR219W, strain ESC1, active compounds read low 1.01 | locus YMR263W, strain SAP30, active compounds read low 1.01 | locus YNL153C, strain GIM3, active compounds read low 1.01 | locus YNL298W, strain CLA4 (second series), active compounds read low 1.01 | locus YNL322C, strain KRE1, active compounds read low 0.995 | locus YNR030W, strain Alg12, active compounds read low 1.01 | locus YOL006C, strain TOP1, active compounds read low 0.973 | locus YPL055C, strain LGE1, active compounds read low 1.01 | locus YPL241C, strain CIN2, active compounds read low 0.986 | locus YPR135W, strain CTF4, active compounds read low 1.06
